Source: PubChem BioAssay
Sampled rows, rich in hits. Any-hit rate of the full collection: about 4.1%.
CASP6 VEID inh: caspase-6 (human) enzyme inhibition; P55212; purified caspase-6, Z-VEID-R110 cleavage fluorescence; inhibition, % at 12.5 µM; 0.53% of 350,000 active; AID 686996;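 active = mean inhibition across replicates at least about 35%, with every replicate also reaching that limit, limit read from the data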;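 note: 0% = median of neutral control wells and 100% = no fluorescence left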
Target sequence (P55212 24-179 limits assumed): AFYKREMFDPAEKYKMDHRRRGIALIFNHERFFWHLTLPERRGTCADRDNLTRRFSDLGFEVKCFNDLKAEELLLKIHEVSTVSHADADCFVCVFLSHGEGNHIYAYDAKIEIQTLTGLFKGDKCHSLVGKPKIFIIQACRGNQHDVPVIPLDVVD
Target sequence (P55212 194-293 limits assumed): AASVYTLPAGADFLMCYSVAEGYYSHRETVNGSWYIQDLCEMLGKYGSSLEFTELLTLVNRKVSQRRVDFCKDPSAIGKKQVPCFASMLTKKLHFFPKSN
NSD2 HMT inh: inhibitors of human histone methyltransferase NSD2. 0.54% of 310,000 active. inhibition, % at 12.5 µM. O96028. NSD2 peptide methylation, AlphaScreen, 120 min. AID 743445; in the data active = inhibition above about 50%
PglD DTNB: PglD (C. jejuni) enzyme inhibition | inhibition, % at 12.5 µM | 0.098% of 360,000 active | purified PglD enzyme, DTNB colorimetric CoA detection; in the data active = inhibition above about 16%, passing the limit was not always enough
F508del corr: correctors of CFTR F508del function in bronchial epithelial cells; activity (quench increase), % at 7.58 µM; CFBE cells, YFP halide quenching; stimulated with forskolin plus potentiator P3; % fluorescence drop versus neutral controls; 0.36% of 350,000 active;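 active = mean added fluorescence quench of at least 8% versus neutral control, with both replicates also reaching 8%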;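 note: cells transiently co-express mutant CFTR-F508del with the halide-sensitive YFP; corrector assay measuring rescue of mutant channel to the surface after 24 h compound exposure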
Env fusion inh: blocks HIV Env-driven cell-cell fusion | HeLa-JRFL Env/CEM21 cell fusion, luciferase | AID 651610 | 1.1% of 360,000 active | inhibition, % at 12.3 µM;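 active = mean replicate inhibition score of at least 50 and every replicate individually at or above 50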;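 note: 0% = plate neutral controls and 100% = maraviroc near 300 nM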
ALR H2O2 inh: inhibitors of human sulfhydryl oxidase ALR; P55789; purified ALR, DTT oxidation, H2O2 HRP-luminol luminescence; inhibition, % (test concentration not listed); 3.8% of 290,000 active;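 active = mean replicate inhibition above about 79%, with every replicate also reaching it, limit read from the data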
Target sequence (P55789 whole entry, looked up): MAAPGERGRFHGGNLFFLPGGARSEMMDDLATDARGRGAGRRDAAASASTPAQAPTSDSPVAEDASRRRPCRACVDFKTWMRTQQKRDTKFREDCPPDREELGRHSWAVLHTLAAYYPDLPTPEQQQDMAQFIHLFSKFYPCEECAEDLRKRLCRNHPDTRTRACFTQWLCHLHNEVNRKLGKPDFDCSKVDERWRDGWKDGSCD
* = called active by the depositor; [ ] = remark or other dose.

For CC(C)(C)CC(C)(C)N=C1Nc2cc(Cl)c(Cl)cc2NC12C[C@H]1CCC(=O)N3CC[C@@H](C2)[C@@H]13 (stereo partly specified) the results were CASP6 VEID inh -2, PglD DTNB -4, F508del corr -2 and Env fusion inh 58*.
CCN1CCN(C(=O)CS(=O)Cc2nc(-c3ccc(OC)cc3)oc2C)CC1 (stereo unspecified) was read as CASP6 VEID inh -2, PglD DTNB 6, F508del corr 1, Env fusion inh 21 and ALR H2O2 inh 99*.
`CC1CCN(CC(=O)Nc2ccc(N3CCCCCC3)cc2)CC1` gave CASP6 VEID inh -6, F508del corr 2, Env fusion inh 11 and ALR H2O2 inh 98*.
`COc1cc2c3c(c1)C(C)=CC(C)(C)N3C(=O)C2=O` gave CASP6 VEID inh 10, NSD2 HMT inh 7, F508del corr 2 and Env fusion inh -16.
Screening CCCNC(=O)C[C@H]1CC[C@@H]2[C@H](COc3ccc(NC(=O)c4cscn4)cc3C(=O)N2C)O1 returned CASP6 VEID inh 1, PglD DTNB 2 and F508del corr 2.
For NC(Cc1ccc(C(F)(F)F)cc1)c1csc(NC(=O)Nc2ccccc2Cl)n1 (stereo unspecified) the results were CASP6 VEID inh 1, NSD2 HMT inh 2, PglD DTNB -6, F508del corr 2 and Env fusion inh 58*.
For COCCNC(=S)Nc1ccc(N2CCCCC2)cc1 the results were CASP6 VEID inh 3, NSD2 HMT inh 2, PglD DTNB 1, F508del corr 0, Env fusion inh -2 and ALR H2O2 inh 99*.
For C[C@H](CO)N1C[C@H](C)[C@@H](CN(C)C(=O)C2CC2)Oc2ncc(C#Cc3ccccc3F)cc2C1=O the results were CASP6 VEID inh 1, PglD DTNB 0, F508del corr -3 and Env fusion inh 4[16.7 µM].
`O=C(N/N=C/c1c(O)n(Cc2ccccc2)c(=O)c2ccccc12)c1cccnc1` gave CASP6 VEID inh 23, NSD2 HMT inh 1, F508del corr -1, Env fusion inh -1 and ALR H2O2 inh 98*.
Screening O=C(C[C@@H]1CC[C@H]2[C@@H](COC[C@H](O)CN2Cc2ccc(Oc3ccccc3)cc2)O1)Nc1nccs1 returned CASP6 VEID inh -1, PglD DTNB 3, F508del corr 1 and Env fusion inh 48[16.7 µM].
Cc1ccc(Cl)cc1N1CCN(C(=O)c2cn(C)c(=O)c3c2c2ccccc2n3C)CC1 was read as CASP6 VEID inh 2, PglD DTNB -1 and F508del corr 10*.
Screening COc1ccc(N2CCN(C(c3cccs3)C(C)NC(=O)C(=O)N3CCCCC3)CC2)cc1 (stereo unspecified) returned CASP6 VEID inh 5, NSD2 HMT inh 4, PglD DTNB -5, F508del corr -2, Env fusion inh 2 and ALR H2O2 inh 98*.
`CCOC(=O)c1cnc2ccc(OC)cc2c1Nc1ccc(N2CCN(C)CC2)cc1` gave CASP6 VEID inh -25, NSD2 HMT inh 25, PglD DTNB -9, F508del corr 0, Env fusion inh 13 and ALR H2O2 inh 99*.
COC(=O)C[C@H]1C=C[C@@H](NS(=O)(=O)c2ccccc2F)[C@@H](CO)O1 was read as CASP6 VEID inh -1, PglD DTNB 1, F508del corr 0 and Env fusion inh 0[16.7 µM].
`CC(C)(C)SC(=O)CC1NS(=O)(=O)OCC1NC(=O)OCC(Cl)(Cl)Cl` (stereo unspecified) gave CASP6 VEID inh 4, PglD DTNB 1, F508del corr 2, Env fusion inh 63* and ALR H2O2 inh 3.
CC(C)(C)c1ccc(-c2cc(NC(=O)Cc3c[nH]c4ccccc34)ccc2Nc2cccnc2)cc1 was read as CASP6 VEID inh 0, F508del corr -2 and Env fusion inh 74*.
O=C(Cc1ccncc1)N[C@H]1CC[C@@H](CCn2cc(-c3ccccc3F)nn2)O[C@H]1CO was read as CASP6 VEID inh 0, PglD DTNB -2, F508del corr 1 and Env fusion inh -3[16.7 µM].
Screening O=C1/C(=C\c2ccc(O)c(O)c2)N=C2CCCCCN12 returned CASP6 VEID inh 4, NSD2 HMT inh 18, PglD DTNB -10, F508del corr 3, Env fusion inh 1 and ALR H2O2 inh 99*.
Screening C[C@H]1CN([C@@H](C)CO)C(=O)Cc2cc(NC(=O)Nc3ccc(C(F)(F)F)cc3)ccc2O[C@@H]1CN(C)Cc1ccccc1 returned CASP6 VEID inh 0, PglD DTNB 2, F508del corr 5 and Env fusion inh 82*[16.7 µM].
Screening CCN(CC)c1ccc(NC(=O)c2cnc3ccccn3c2=O)c(C)c1 returned NSD2 HMT inh 10, PglD DTNB -1 and ALR H2O2 inh 99*.
For CC1CC2=C(C(=O)O1)C(C)Nc1ccccc1N2 (stereo unspecified) the results were CASP6 VEID inh -3, NSD2 HMT inh -3, PglD DTNB 8, F508del corr -2 and Env fusion inh 2.
CCCC#Cc1ccc2c(c1)O[C@@H](CN(C)C(=O)Nc1ccccc1F)[C@H](C)CN([C@H](C)CO)S2(=O)=O was read as CASP6 VEID inh 1, PglD DTNB 4, F508del corr 5 and Env fusion inh 1[16.7 µM].
Screening C=CCOc1ccc(/C=C\c2nc(O)c([N+](=O)[O-])c(=O)[nH]2)cc1OCC returned CASP6 VEID inh 33, NSD2 HMT inh 12, PglD DTNB 6, F508del corr -1, Env fusion inh -6 and ALR H2O2 inh 97*.
For O=C(CC(F)(F)F)N1C[C@@H]2[C@H](c3ccccc31)[C@H](CO)N2C(=O)C1CCOCC1 the results were CASP6 VEID inh -3, PglD DTNB 1 and F508del corr -1.
O=S(=O)(c1ccc(Cl)s1)N1CCCc2cccc(O)c21 was read as NSD2 HMT inh 2, PglD DTNB -6, Env fusion inh -157 and ALR H2O2 inh 99*.
For O=C(C[n+]1cc(-c2ccc(Cl)cc2)n2c1CCC2)Nc1nc(-c2ccccc2)cs1 the results were CASP6 VEID inh -6, NSD2 HMT inh 4, F508del corr 0, Env fusion inh -13 and ALR H2O2 inh 94*.
Cc1ccccc1NC(=O)c1cccnc1 was read as CASP6 VEID inh -1, NSD2 HMT inh 0, PglD DTNB 1, F508del corr -1, Env fusion inh -1 and ALR H2O2 inh 0.
For Cc1cc(-c2ccccc2)nc(N(C)NC(=O)c2cccc(C(F)(F)F)c2)c1S(C)(=O)=O the results were NSD2 HMT inh -2, PglD DTNB -5 and ALR H2O2 inh -7.
`CCCN(CCC)CCCNC(=O)c1cc2cc3ccc(OC)cc3nc2o1` gave PglD DTNB 6, Env fusion inh -38 and ALR H2O2 inh -6.
Screening COc1ccccc1S(=O)(=O)N[C@@H]1CC[C@H](CC(=O)NCc2cc(F)cc(F)c2)O[C@@H]1CO returned CASP6 VEID inh 1 and F508del corr -2.
CC(=O)NCc1ccc(S(=O)(=O)N/N=C/c2ccc(Br)cc2)cc1 was read as CASP6 VEID inh 1, NSD2 HMT inh 0, Env fusion inh 2 and ALR H2O2 inh 7.
